The source of these data is article PMC7862700, “An all-to-all approach to the identification of sequence-specific readers for epigenetic DNA modifications on cytosine”.

Assay in all cases: DAPPL (digital affinity profiling via proximity ligation, sequencing); 10 mM Tris-HCl pH 7.5, 50 mM NaCl, 1 mM DTT, 4% glycerol, room temperature, 30 min; GST-TFs on glutathione beads, 16-mer random dsDNA library, 0.1% formaldehyde crosslink after washing; high values mean tight binding
What all share (conditions): protein: recombinant; tags: N-terminal GST; dsDNA, one strand shown

One assay addresses T1, FLI1 (Homo sapiens, UniProt Q01543 1-452).
T1 sequence: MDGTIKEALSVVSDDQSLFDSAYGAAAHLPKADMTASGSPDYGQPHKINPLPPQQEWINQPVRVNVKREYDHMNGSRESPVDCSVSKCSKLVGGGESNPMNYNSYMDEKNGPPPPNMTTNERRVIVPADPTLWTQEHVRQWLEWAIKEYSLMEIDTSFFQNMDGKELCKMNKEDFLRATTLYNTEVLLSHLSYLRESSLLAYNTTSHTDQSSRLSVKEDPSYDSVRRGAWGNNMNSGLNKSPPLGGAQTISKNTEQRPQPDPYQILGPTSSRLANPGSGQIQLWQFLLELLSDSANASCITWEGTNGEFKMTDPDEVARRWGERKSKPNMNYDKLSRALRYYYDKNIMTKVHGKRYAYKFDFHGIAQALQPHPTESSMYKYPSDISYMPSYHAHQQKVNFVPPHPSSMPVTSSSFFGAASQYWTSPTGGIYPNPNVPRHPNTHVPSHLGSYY
The essentials: (§1)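 GST fusions of human transcription factors were expressed in yeast and captured with glutathione beads. Once given DNA barcodes and pooled alongside a tag-only sample, they were incubated for 30 min at room temperature with 200 nmole of a random double-stranded 16-mer DNA library in Tris/NaCl/DTT/glycerol buffer, then washed, crosslinked (0.1% formaldehyde), proximity-ligated, PCR-amplified and sequenced on an Illumina NextSeq500. The binding signal of each hexamer is its read frequency for a factor divided by its frequency for the tag-only sample.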

The next assay concerns the target T2, ELK1 (Homo sapiens, UniProt P19419 1-428).
T2 sequence: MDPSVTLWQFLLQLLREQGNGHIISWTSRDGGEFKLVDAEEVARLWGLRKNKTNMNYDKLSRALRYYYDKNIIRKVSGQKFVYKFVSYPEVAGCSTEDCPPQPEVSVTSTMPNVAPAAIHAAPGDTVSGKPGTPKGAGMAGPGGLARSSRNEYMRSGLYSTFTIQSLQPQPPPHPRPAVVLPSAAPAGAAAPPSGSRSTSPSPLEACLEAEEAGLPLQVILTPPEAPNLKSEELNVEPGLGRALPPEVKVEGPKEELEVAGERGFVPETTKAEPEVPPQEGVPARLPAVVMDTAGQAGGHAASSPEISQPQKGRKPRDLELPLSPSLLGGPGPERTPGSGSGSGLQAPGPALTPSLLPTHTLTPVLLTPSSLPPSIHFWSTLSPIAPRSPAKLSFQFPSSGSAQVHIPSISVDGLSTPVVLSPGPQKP
In short, it runs like this: as §1

The target of a further assay is T3, GABPA (Homo sapiens, UniProt Q06546 1-454).
T3 sequence: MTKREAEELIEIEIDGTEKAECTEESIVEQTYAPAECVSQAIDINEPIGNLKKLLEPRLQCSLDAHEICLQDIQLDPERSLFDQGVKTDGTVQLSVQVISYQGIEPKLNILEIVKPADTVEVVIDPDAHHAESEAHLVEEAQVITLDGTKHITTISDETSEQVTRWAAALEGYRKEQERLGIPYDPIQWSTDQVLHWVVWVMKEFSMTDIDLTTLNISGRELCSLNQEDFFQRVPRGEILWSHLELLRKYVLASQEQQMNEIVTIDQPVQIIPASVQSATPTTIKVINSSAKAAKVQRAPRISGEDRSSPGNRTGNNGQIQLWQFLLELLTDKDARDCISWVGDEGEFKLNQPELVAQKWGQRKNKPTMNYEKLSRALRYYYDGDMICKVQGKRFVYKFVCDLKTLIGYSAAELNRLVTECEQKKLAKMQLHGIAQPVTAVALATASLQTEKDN
The essentials:
as §1

The target of a further assay is T4, ERG (Homo sapiens, UniProt P11308 1-479).
T4 sequence: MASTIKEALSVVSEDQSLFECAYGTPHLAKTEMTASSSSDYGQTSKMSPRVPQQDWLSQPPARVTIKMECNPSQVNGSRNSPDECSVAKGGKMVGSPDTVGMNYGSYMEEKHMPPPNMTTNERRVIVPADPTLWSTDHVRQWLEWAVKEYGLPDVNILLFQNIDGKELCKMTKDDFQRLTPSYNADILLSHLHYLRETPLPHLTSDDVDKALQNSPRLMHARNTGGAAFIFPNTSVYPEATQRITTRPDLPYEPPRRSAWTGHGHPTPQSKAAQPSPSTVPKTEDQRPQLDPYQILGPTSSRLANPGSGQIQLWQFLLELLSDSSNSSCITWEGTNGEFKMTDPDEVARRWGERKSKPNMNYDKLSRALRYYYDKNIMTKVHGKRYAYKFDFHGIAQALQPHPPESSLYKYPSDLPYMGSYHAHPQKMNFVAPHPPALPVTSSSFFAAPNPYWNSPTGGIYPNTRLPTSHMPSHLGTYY
The essentials: as §1

The next assay addresses ELF1 (Homo sapiens, UniProt P32519 1-619). In short, it runs like this:
as §1

The target of the next assay is T5, EHF (Homo sapiens, UniProt Q9NZC4 1-300).
T5 sequence: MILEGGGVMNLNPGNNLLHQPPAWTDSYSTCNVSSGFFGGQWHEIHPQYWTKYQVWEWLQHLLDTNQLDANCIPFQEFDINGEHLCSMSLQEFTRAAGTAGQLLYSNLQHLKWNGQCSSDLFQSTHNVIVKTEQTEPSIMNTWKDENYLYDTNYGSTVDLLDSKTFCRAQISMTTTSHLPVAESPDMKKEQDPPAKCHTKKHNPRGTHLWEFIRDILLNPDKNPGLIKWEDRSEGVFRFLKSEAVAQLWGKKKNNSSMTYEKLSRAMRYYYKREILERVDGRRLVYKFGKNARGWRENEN
In short, it runs like this:
as §1

A further assay concerns the target SPI1 (Homo sapiens, UniProt P17947 1-270). In short, it runs like this: as §1
Another assay addresses SPIB (Homo sapiens, UniProt Q01892 1-262). In short, it runs like this:
as §1

The target in another assay is T6, ELK3 (Homo sapiens, UniProt P41970 1-407).
T6 sequence: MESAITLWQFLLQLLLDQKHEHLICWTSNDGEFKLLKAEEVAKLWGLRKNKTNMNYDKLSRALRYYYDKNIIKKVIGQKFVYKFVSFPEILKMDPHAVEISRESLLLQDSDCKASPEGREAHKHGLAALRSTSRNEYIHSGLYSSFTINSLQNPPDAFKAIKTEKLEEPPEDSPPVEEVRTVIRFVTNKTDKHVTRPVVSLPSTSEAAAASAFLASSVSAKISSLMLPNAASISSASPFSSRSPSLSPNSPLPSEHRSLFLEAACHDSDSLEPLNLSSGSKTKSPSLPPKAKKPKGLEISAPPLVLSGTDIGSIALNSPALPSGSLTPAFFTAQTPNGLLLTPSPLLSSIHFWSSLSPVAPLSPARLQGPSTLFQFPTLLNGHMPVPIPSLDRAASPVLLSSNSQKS
The essentials: as §1

SPIB, sequence (Q01892 whole entry): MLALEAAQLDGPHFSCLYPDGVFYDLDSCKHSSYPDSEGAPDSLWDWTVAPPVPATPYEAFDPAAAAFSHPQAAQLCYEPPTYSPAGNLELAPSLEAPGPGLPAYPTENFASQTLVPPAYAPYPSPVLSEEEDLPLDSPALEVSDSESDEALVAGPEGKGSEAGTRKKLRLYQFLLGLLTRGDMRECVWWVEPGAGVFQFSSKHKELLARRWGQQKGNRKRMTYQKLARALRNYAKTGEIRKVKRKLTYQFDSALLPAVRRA
ELF1, sequence (P32519 whole entry): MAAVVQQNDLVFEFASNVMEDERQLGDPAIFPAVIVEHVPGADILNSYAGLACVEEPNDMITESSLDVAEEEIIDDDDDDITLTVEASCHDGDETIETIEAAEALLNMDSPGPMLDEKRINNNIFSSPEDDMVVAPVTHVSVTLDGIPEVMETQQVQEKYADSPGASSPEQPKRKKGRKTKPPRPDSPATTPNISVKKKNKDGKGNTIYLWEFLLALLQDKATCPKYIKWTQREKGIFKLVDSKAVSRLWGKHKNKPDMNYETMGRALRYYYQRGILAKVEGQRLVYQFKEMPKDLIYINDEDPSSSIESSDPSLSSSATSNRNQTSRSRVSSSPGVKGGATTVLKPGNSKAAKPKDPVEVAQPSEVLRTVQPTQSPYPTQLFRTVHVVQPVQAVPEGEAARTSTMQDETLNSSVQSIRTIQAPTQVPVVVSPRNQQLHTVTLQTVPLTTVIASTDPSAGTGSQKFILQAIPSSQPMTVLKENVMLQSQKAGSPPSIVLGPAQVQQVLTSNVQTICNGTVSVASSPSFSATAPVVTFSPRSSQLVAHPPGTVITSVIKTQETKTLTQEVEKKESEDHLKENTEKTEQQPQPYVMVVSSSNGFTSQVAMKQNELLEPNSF

As to CTGCTA, the binding signal is 1.38 fold enrichment (6-mer frequency, TF over GST control) with FLI1; 1.53 fold enrichment (6-mer frequency, TF over GST control) with ELK1; 1.46 fold enrichment (6-mer frequency, TF over GST control) with GABPA; 1.39 fold enrichment (6-mer frequency, TF over GST control) in the assay with ERG; 1.47 fold enrichment (6-mer frequency, TF over GST control) in the assay with ELF1; 1.5 fold enrichment (6-mer frequency, TF over GST control) with EHF. Besides, the binding signal with SPI1 was 1.53 fold enrichment (6-mer frequency, TF over GST control); with SPIB it was 1.43 fold enrichment (6-mer frequency, TF over GST control); with ELK3 it was 1.42 fold enrichment (6-mer frequency, TF over GST control).

As for ACTCAA, the binding signal in the assay with FLI1 was 1.19 fold enrichment (6-mer frequency, TF over GST control); with ELK1 it was 1.23 fold enrichment (6-mer frequency, TF over GST control); in the assay with GABPA, 1.22 fold enrichment (6-mer frequency, TF over GST control); with ERG, 1.21 fold enrichment (6-mer frequency, TF over GST control); in the assay with ELF1, 1.22 fold enrichment (6-mer frequency, TF over GST control); with EHF, 1.18 fold enrichment (6-mer frequency, TF over GST control). Further, the binding signal with SPI1 was 1.24 fold enrichment (6-mer frequency, TF over GST control); in the assay with SPIB, 1.23 fold enrichment (6-mer frequency, TF over GST control); with ELK3, 1.31 fold enrichment (6-mer frequency, TF over GST control).

In the case of CTCCGA, the binding signal in the assay with FLI1 was 1.35 fold enrichment (6-mer frequency, TF over GST control); with ELK1, 1.42 fold enrichment (6-mer frequency, TF over GST control); in the assay with GABPA, 1.45 fold enrichment (6-mer frequency, TF over GST control); in the assay with ERG it was 1.34 fold enrichment (6-mer frequency, TF over GST control); with ELF1, 1.37 fold enrichment (6-mer frequency, TF over GST control); with EHF it was 1.39 fold enrichment (6-mer frequency, TF over GST control). The binding signal is 1.44 fold enrichment (6-mer frequency, TF over GST control) with SPI1; 1.52 fold enrichment (6-mer frequency, TF over GST control) with SPIB; 1.33 fold enrichment (6-mer frequency, TF over GST control) in the assay with ELK3.

Regarding TCCGAC, the binding signal with FLI1 is 1.42 fold enrichment (6-mer frequency, TF over GST control); with ELK1 it was 1.47 fold enrichment (6-mer frequency, TF over GST control); with GABPA it was 1.32 fold enrichment (6-mer frequency, TF over GST control); with ERG it was 1.46 fold enrichment (6-mer frequency, TF over GST control); with ELF1, 1.42 fold enrichment (6-mer frequency, TF over GST control); with EHF it was 1.46 fold enrichment (6-mer frequency, TF over GST control). The binding signal was 1.37 fold enrichment (6-mer frequency, TF over GST control) with SPI1; 1.46 fold enrichment (6-mer frequency, TF over GST control) with SPIB; 1.56 fold enrichment (6-mer frequency, TF over GST control) with ELK3.

Take CAAAAC: the binding signal in the assay with FLI1 is 1.19 fold enrichment (6-mer frequency, TF over GST control); with ELK1 it was 1.27 fold enrichment (6-mer frequency, TF over GST control); with GABPA, 1.3 fold enrichment (6-mer frequency, TF over GST control); in the assay with ERG it was 1.23 fold enrichment (6-mer frequency, TF over GST control); with ELF1, 1.28 fold enrichment (6-mer frequency, TF over GST control); in the assay with EHF, 1.26 fold enrichment (6-mer frequency, TF over GST control). Moreover, the binding signal was 1.38 fold enrichment (6-mer frequency, TF over GST control) with SPI1; 1.23 fold enrichment (6-mer frequency, TF over GST control) with SPIB; 1.21 fold enrichment (6-mer frequency, TF over GST control) in the assay with ELK3.

Take CTACAT: the binding signal with FLI1 was 1.43 fold enrichment (6-mer frequency, TF over GST control); with ELK1 it was 1.4 fold enrichment (6-mer frequency, TF over GST control); with GABPA it was 1.44 fold enrichment (6-mer frequency, TF over GST control); with ERG, 1.32 fold enrichment (6-mer frequency, TF over GST control); in the assay with ELF1 it was 1.38 fold enrichment (6-mer frequency, TF over GST control); with EHF, 1.28 fold enrichment (6-mer frequency, TF over GST control). The binding signal with SPI1 was 1.38 fold enrichment (6-mer frequency, TF over GST control); with SPIB it was 1.5 fold enrichment (6-mer frequency, TF over GST control); with ELK3, 1.43 fold enrichment (6-mer frequency, TF over GST control).

As for AGCCTT, the binding signal with FLI1 was 1.12 fold enrichment (6-mer frequency, TF over GST control); in the assay with ELK1 it was 1.11 fold enrichment (6-mer frequency, TF over GST control); in the assay with GABPA, 1.01 fold enrichment (6-mer frequency, TF over GST control); with ERG, 1.11 fold enrichment (6-mer frequency, TF over GST control); in the assay with ELF1, 1.2 fold enrichment (6-mer frequency, TF over GST control); in the assay with EHF, 1.15 fold enrichment (6-mer frequency, TF over GST control). The binding signal with SPI1 is 1.12 fold enrichment (6-mer frequency, TF over GST control); with SPIB, 1.21 fold enrichment (6-mer frequency, TF over GST control); with ELK3, 1.03 fold enrichment (6-mer frequency, TF over GST control).

In the case of TCCTAT, the binding signal was 1.62 fold enrichment (6-mer frequency, TF over GST control) with FLI1; 1.56 fold enrichment (6-mer frequency, TF over GST control) with ELK1; 1.58 fold enrichment (6-mer frequency, TF over GST control) in the assay with GABPA; 1.45 fold enrichment (6-mer frequency, TF over GST control) with ERG; 1.46 fold enrichment (6-mer frequency, TF over GST control) with ELF1; 1.5 fold enrichment (6-mer frequency, TF over GST control) in the assay with EHF. Moreover, the binding signal in the assay with SPI1 was 1.44 fold enrichment (6-mer frequency, TF over GST control); in the assay with SPIB, 1.6 fold enrichment (6-mer frequency, TF over GST control); with ELK3, 1.47 fold enrichment (6-mer frequency, TF over GST control).
